According to PubChem BioAssay (EPA / NIEHS):
Inconclusive results are not listed. Active and inactive are the calls of the source. How the source made its calls, unless noted: active means hit-call score of the fitted dose curve at least 0.9, where 1 is the maximum; inconclusive means response in the unintended direction; inactive means score below 0.9.

Key:
[1] = CCTE_Shafer_MEA_acute_LDH: CCTE's Lactate Dehydrogenase Assay for Cytotoxicity in the Neural Acute Assay, Shafer Lab (AID 2284086);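 further: active means LDH release rises above DMSO vehicle level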
Summary of the method: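 Medium collected from MEA wells of primary rat cortical cultures (DIV 13 or 15) immediately after 40 min chemical exposure is assayed spectrophotometrically for lactate dehydrogenase activity. Endpoint fitted in positive direction versus DMSO.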

[2] = CCTE_Shafer_MEA_dev_AB: CCTE's Alamar Blue Assay for Cytotoxicity in the Neural Network Formation Assay, Shafer Lab (AID 2284083);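 further: resazurin reduction fluorescence as viability of cultured neurons; twelve days of exposure from plating with re-dosing on DIV 5 and 9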
Summary of the method: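 Cytotoxicity companion to the developmental MEA: primary rat cortical neurons, 12-day exposure starting day 0, compound refreshed DIV 5 and 9; resazurin fluorescence, fitted against DMSO vehicle.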

[3] = CCTE_Shafer_MEA_dev_mutual_information_norm: CCTE's Neural Network Formation Assay for Mutual Information Normalization, Shafer Lab (AID 2284091; active means hit-call score of the fitted dose curve at least 0.9, where 1 is the maximum; inactive means score below 0.9;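 on AC50: mutual information between electrodes summarised as area under curve across four recording days; potency is for a decrease in mutual information relative to DMSO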)
Summary of the method: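 Shared information across electrodes, tracked on days 5, 7, 9 and 12 of network development and collapsed as trapezoidal area under the curve. Rat cortical cultures were treated continuously from plating, with treatment renewed at feeds on DIV 5 and 9; DMSO baseline, negative-direction fit.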

[4] = CCTE_Shafer_MEA_dev_correlation_coefficient_mean: CCTE's Neural Network Formation Assay for Mean Correlation Coefficient, Shafer Lab (AID 2284093; active means hit-call score of the fitted dose curve at least 0.9, where 1 is the maximum; inactive means score below 0.9;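 on AC50: well mean pairwise spike train correlation integrated as AUC over recording days 5 to 12; potency fitted for loss of correlation relative to DMSO vehicle wells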)
Summary of the method: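 Extracellular firing from rat cortical networks on 48-well MEAs, DMSO-referenced, negative fitting direction. Compound present from plating to DIV12; mean pairwise correlation per well integrated over DIV5–12 recordings by trapezoidal AUC.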

[5] = UKN4_HCS_LUHMES_neurite_outgrowth: University of Konstanz (UKN) Leist Lab Neurite Outgrowth Assay in human LUHMES cells (UKN4) (AID 2284206; active means hit-call score of the fitted dose curve at least 0.9, where 1 is the maximum; inactive means score below 0.9); settings: actives raise or lower the signal
Summary of the method: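 Human LUHMES cells were differentiated for two days, replated and treated with chemicals for 24 h. Neurite outgrowth was quantified as calcein-stained neurite area by HCS imaging, fitted bidirectionally relative to DMSO.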

DIO3 (gene 1735) = experiment: CCTE_GLTED_hDIO3: CCTE's human Deiodinase 3 (DIO3) Inhibition Assay, Great Lakes Toxicology and Ecology Division (GLTED) Lab (AID 2284055);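 on AC50: potency is for inhibition seen as loss of released iodide signal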
Summary of the method: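 Human type 3 deiodinase, expressed via adenovirus system, was exposed to test chemicals for 3 hours in a cell-free format. Released iodide was then determined spectrophotometrically by Sandell-Kolthoff; plates ran in triplicate.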

[6] = UKN5_HCS_SBAD2_cell_viability: Viability Assessment in the University of Konstanz (UKN) Leist Lab Neurite Outgrowth Assay in human iPSC-derived immature Dorsal Root Ganglia Neurons (UKN5) (AID 2284056; active means hit-call score of the fitted dose curve at least 0.9, where 1 is the maximum; inactive means score below 0.9)
Summary of the method: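 iPSC-derived immature peripheral neurons (SBAD2) seeded on Matrigel with CHIR99021, SU5402 and DAPT, dosed 1 h later for 24 h. Viability from Hoechst H-33342 and calcein-AM live staining, high-content imaging; bidirectional fit versus DMSO.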

[7] = CCTE_Shafer_MEA_dev_LDH: CCTE's Lactate Dehydrogenase Assay for Cytotoxicity in the Neural Network Formation Assay, Shafer Lab (AID 2284068);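 further: exposure for twelve days from plating with re-dosing on DIV 5 and 9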
Summary of the method: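 Developing rat cortical networks on MEA plates are exposed to compound for 12 days from plating. LDH activity is measured spectrophotometrically, with DMSO as baseline.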

[8] = UKN5_HCS_SBAD2_neurite_outgrowth: University of Konstanz (UKN) Leist Lab Neurite Outgrowth Assay in human iPSC-derived immature Dorsal Root Ganglia Neurons (UKN5) (AID 2284070; active means hit-call score of the fitted dose curve at least 0.9, where 1 is the maximum; inactive means score below 0.9); settings: actives raise or lower the signal
Summary of the method: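 Thaw, seed on Matrigel (100.000 cells/cm2), dose 1 h later; at 23 h live-stain with H-33342 and calcein-AM for 60 min; image at 24 h. Neurite area fitted bidirectionally vs DMSO.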

[9] = UKN2_HCS_IMR90_neural_migration: University of Konstanz (UKN) Leist Lab Neural Crest Cell Migration Assay in human induced IMR90 Pluripotent Stem Cells (UKN2) (AID 2284204; active means hit-call score of the fitted dose curve at least 0.9, where 1 is the maximum; inactive means score below 0.9); settings: actives raise or lower the signal
Summary of the method: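 High-content imaging of calcein-AM and Hoechst stained cells quantifies migration into a stopper-defined gap after 24 h compound exposure. Neural crest cells from IMR90 iPSC migrated 24 h in EGF/FGF N2-S medium before dosing; DMSO baseline.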

CC(N)=O
outcome [1]: inactive

Cc1cc(Cc2ccc(N)c(C)c2)ccc1N
outcome [1]: inactive

Oc1ccc(O)cc1
outcome [1]: inactive

c1ccc2occc2c1
outcome [1]: inactive

OCC(O)CO
outcome [2]: inactive | outcome [3]: inactive | outcome [4]: inactive | outcome [5]: inactive

O=C(O)CN(CC(=O)O)CC(=O)O
outcome [1]: inactive

CCCC(=O)O
outcome [1]: inactive

CCCCC(CC)COP(=O)(OCC(CC)CCCC)OCC(CC)CCCC (stereo unspecified)
outcome [1]: inactive

O=Cc1ccccc1C=O
AC50 (DIO3 (gene 1735)): 2.92 µM (active)

CCN(CC)CCOc1ccc(C(=C(Cl)c2ccccc2)c2ccccc2)cc1
outcome [1]: inactive

O=C1NC(=O)C(c2ccccc2)(c2ccccc2)N1
outcome [6]: inactive | outcome [7]: inactive | outcome [8]: inactive | outcome [3]: inactive | outcome [4]: inactive | outcome [9]: inactive | outcome [5]: inactive

CC(C)COC(=O)CCCCC(=O)OCC(C)C
outcome [1]: inactive

CC(C)NCC(O)c1ccc(O)c(O)c1 (stereo unspecified)
outcome [1]: inactive

C/C=C/c1ccc(OC)cc1
outcome [1]: inactive

CC(=O)O[C@]1(C(C)=O)CC[C@H]2[C@@H]3C=C(Cl)C4=CC(=O)[C@@H]5C[C@@H]5[C@]4(C)[C@H]3CC[C@@]21C
AC50 (DIO3 (gene 1735)): 5.1 µM (active)

CC1=C(C)S(=O)(=O)CCS1(=O)=O
outcome [1]: inactive

CC(=O)CC(c1ccccc1)c1c(O)c2ccccc2oc1=O (stereo unspecified)
outcome [7]: inactive | outcome [2]: inactive | outcome [3]: inactive | outcome [4]: inactive

Cc1ccc(-c2cc(C(F)(F)F)nn2-c2ccc(S(N)(=O)=O)cc2)cc1
AC50 (DIO3 (gene 1735)): 172 µM (active)

COC(=O)[C@H]1[C@H]2C[C@@H]3c4[nH]c5cc(OC)ccc5c4CCN3C[C@H]2C[C@@H](OC(=O)c2cc(OC)c(OC)c(OC)c2)[C@@H]1OC
AC50 [7]: 6.75 µM (active) | AC50 [2]: 10 µM (active) | outcome [1]: inactive | AC50 [3]: 5.56 µM (active) | AC50 [4]: 10 µM (active)

Cc1c(C)c2c(c(C)c1O)CCC(C)(COc1ccc(CC3SC(=O)NC3=O)cc1)O2 (stereo unspecified)
AC50 (DIO3 (gene 1735)): 95.1 µM (active)

O=C(Oc1ccccc1)c1cccc(C(=O)Oc2ccccc2)c1
AC50 (DIO3 (gene 1735)): 64.5 µM (active)

CN(C)C(=O)NC1(c2ccccc2)CCN(CC[C@@]2(c3ccc(F)c(F)c3)CN(C(=O)c3ccccc3)CCO2)CC1
outcome [1]: inactive

CN(C)C(=O)NC1(c2ccccc2)CCN(CCC[C@]2(c3ccc(Cl)c(Cl)c3)CCCN(C(=O)c3ccccc3)C2)CC1
outcome [1]: inactive

CCCCCCC(C=O)=Cc1ccccc1
AC50 (DIO3 (gene 1735)): 3.29 µM (active)

NC(=Nc1ccccc1)Nc1ccccc1
outcome [1]: inactive

CN(C)CCCN1c2ccccc2Sc2ccc(Cl)cc21
AC50 (DIO3 (gene 1735)): 158 µM (active) | AC50 [6]: 13.7 µM (active) | AC50 [7]: 5.01 µM (active) | AC50 [8]: 6.11 µM (active) | AC50 [2]: 15 µM (active) | outcome [1]: inactive | AC50 [3]: 5.4 µM (active) | AC50 [4]: 5.87 µM (active) | AC50 [9]: 8.89 µM (active) | AC50 [5]: 6.73 µM (active)

Nc1nc(=S)c2[nH]cnc2[nH]1
outcome [1]: inactive

Cc1ccc(C(C)(C)C)c(O)c1
outcome [1]: inactive

Cc1cc(SC2=C(O)C[C@@](CCc3ccc(N)cc3)(C(C)C)OC2=O)c(C(C)(C)C)cc1CO
outcome [1]: inactive

OCC(CO)n1cnc(-c2ccc(F)cc2)c1-c1ccnc(Oc2ccccc2)n1
outcome [1]: inactive

S=c1[nH]c2ccccc2s1
AC50 (DIO3 (gene 1735)): 73.2 µM (active)

COc1ccc(OC(F)(F)F)cc1CN[C@H]1CCCN[C@H]1c1ccccc1
outcome [1]: inactive

CCCCCCCCCCCCCCOS(=O)(=O)O
AC50 (DIO3 (gene 1735)): 18.5 µM (active)

CCc1cc(C2=C(C(=O)O)N(c3ccccc3C(F)(F)F)S(=O)(=O)c3ccccc32)cc2c1OCO2
outcome [1]: inactive

O=C(N[C@@H](c1ccccc1)[C@@H]1CCCCN1)c1cccc(C(F)(F)F)c1Cl
outcome [1]: inactive

CCCCCCCCCCCCCCCCO
outcome (DIO3 (gene 1735)): inactive
